Assay outcomes from PubChem BioAssay.
MsrA inh: inhibits bovine methionine sulfoxide reductase A | purified bovine MsrA, absorbance read-out | inhibition, % at 15.5 µM | 360,000 tested, 0.75% active;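 also: 0% = vehicle wells with enzyme and 100% = reference inhibitor wells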
HGIII-sPLA2 inh: Inhibits HGIII-sPLA2 liposome hydrolysis, primary screen; Q9NZ20; 370,000 tested, 0.56% active; QFRET BODIPY PC-A2 liposome hydrolysis, fluorescence; inhibition, % at 12.2 µM; AID 743126;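 active = inhibition above mean plus 3 SD of compounds lying within the high and low control bounds, cut at about 19% in these data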;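 also: 0% = median of test compound wells and 100% = no enzyme DMSO wells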
Target sequence (Q9NZ20 whole entry, looked up): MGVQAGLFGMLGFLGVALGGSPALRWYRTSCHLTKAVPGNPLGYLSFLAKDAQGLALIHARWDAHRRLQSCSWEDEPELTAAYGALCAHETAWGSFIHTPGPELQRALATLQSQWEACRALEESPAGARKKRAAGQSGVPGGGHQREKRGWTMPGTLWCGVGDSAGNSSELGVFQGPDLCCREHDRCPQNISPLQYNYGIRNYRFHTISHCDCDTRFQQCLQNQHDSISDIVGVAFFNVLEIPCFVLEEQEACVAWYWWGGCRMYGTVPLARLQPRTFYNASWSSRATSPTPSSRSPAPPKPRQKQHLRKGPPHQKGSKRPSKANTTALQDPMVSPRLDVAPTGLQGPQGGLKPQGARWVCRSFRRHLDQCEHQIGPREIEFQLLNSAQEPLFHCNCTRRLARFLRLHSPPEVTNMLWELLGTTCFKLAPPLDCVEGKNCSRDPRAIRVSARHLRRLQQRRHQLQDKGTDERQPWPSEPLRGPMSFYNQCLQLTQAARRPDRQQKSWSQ
PG9 binder: small molecules binding HIV-1 gp120 antibody PG9 | inhibition, % at 6.7 µM | 360,000 tested, 0.43% active | TR-FRET gp120-PG9 antibody binding | AID 624416; in the data active = inhibition above about 8.5%
rCAG RNA binder: binds r(CAG) RNA repeats. r(CAG) RNA repeat, TO-PRO-1 dye displacement fluorescence. inhibition, % at 3 µM. 370,000 tested, 1.3% active. AID 651821;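 active = inhibition above the plate cutoff, the mean of all test compounds on that plate plus 3 SD, cut at about 35% in these data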;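 also: 0% = DMSO alone and 100% = 100 µM mitoxantrone as full dye displacement; higher means more dye released from RNA so lower well fluorescence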
bovine MsrA act: activators of bovine methionine sulfoxide reductase A; activation, % at 10.6 µM; purified bovine MsrA, absorbance read-out; 360,000 tested, 0.3% active; AID 602163; in the data active = activation above about 7.5%;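 also: 0% = vehicle and 100% = reference activator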
MsrA inh confirm: confirmation of bovine MsrA inhibitors. 2,300 tested, 41% active. inhibition, % at 15.5 µM. shares compounds with MsrA inh. purified bovine MsrA, absorbance read-out;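 also: coupled to thioredoxin reductase with NADPH and selenocystamine and DMSO as substrate; 0% = vehicle only and 100% = full effect of reference inhibitor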
Numbers without * were called inactive; x = no result shown. An excerpt weighted towards active compounds, which were near 3.2% of everything screened. Rule as the data show it, unless noted: active = inhibition above about 4.5%; inactive = the rest.

SMILES | MsrA inh | HGIII-sPLA2 inh | PG9 binder | rCAG RNA binder | bovine MsrA act | MsrA inh confirm
CC(=O)NN1C(=O)c2ccccc2NC1c1ccc(N(C)C)cc1 (centres undefined) | 6.3* | 12 | -3 | 1 | -7 | 1
COC(=O)c1sccc1NC(=O)c1ccccc1C(=O)O | 0 | 1 | 1 | -1 | -5 | x
N#Cc1ccc(-c2ccc(OCC(=O)Nc3cccnc3)cc2)cc1 | -1 | -15 | 1 | 0 | -3 | x
Cc1cc(C)nc(NC2=NCC(=O)N2c2ccc3c(c2)OCCO3)n1 | 8.6* | 6 | 0 | -2 | -2 | 6.1*
CCC(=O)NC(=S)Nc1ccc(-c2nc3ccccc3s2)cc1 | 0 | -4 | -1 | 0 | -3 | x
CCc1cc(=O)oc2c(C)c(O)c(CN3CCCCC3)cc12 | 5.4* | -2 | 2 | 1 | 0 | 3
Cn1cc([N+](=O)[O-])c(C(=O)N/N=C/c2ccc3c(c2)OCO3)n1 | 4.9* | 8 | 3 | 1 | -3 | 3
Cc1cc(Cl)ccc1OC(C)C(=O)Nc1ccc(S(=O)(=O)N2CCOCC2)cc1 (centres undefined) | 0 | -30 | -1 | 2 | -3 | x
O=C(OCC(=O)N1CCN(C(=O)c2ccco2)CC1)c1ccccc1NCCO | 4.7* | 8 | 2 | 0 | -2 | 1
Cc1nc(N2CCN(Cc3ccc4c(c3)OCO4)CC2)c2oc3ccccc3c2n1 | 9.9* | -6 | -3 | 4 | -4 | 0
O=C(Cc1noc2ccccc12)NNC(=S)Nc1ccccc1 | 1 | 18 | -1 | 5 | -3 | x
c1ccc(Sc2ncnc3ccccc23)cc1 | 1 | 1 | 1 | -8 | -10 | x
CCC(c1nnnn1Cc1ccco1)N(CCc1ccccc1)Cc1cc2cc(C)ccc2[nH]c1=O (centres undefined) | 3 | 0 | -1 | 21 | -2 | x
O=C(NCc1cccnc1)c1cc(C2CCCN(C(=O)c3cccs3)C2)on1 (centres undefined) | 1 | 4 | -1 | 0 | -2 | x
COc1ccc2c(c1OC)C(=O)OC2CC(=O)c1ccc(N(C)C)cc1 (centres undefined) | 4.7* | 10 | 0 | 2 | -3 | 4.6*
CSc1ccc(/C=N/n2nnnc2N)cc1 | 5.3* | -3 | 0 | 2 | -5 | 5.2*
CCCOc1ccc(Cc2nn3c(=O)/c(=C/c4ccco4)sc3nc2=O)cc1 | 2 | 0 | -3 | 30 | 0 | x
COc1cc(/C=C2\C(=O)ON=C2c2ccccc2)cc(Br)c1O | 5.5* | 1 | 1 | 3 | -8 | 2
COC(=O)Cc1c(C(=O)OC)nnn1-c1ccc(OC)cc1 | 1 | 8 | 0 | -1 | -1 | x
COc1cc(C(=O)N/N=C/c2sc(N3CCOCC3)nc2-c2ccccc2)cc(OC)c1OC | 6.6* | -1 | -2 | -1 | -5 | 3
O=C(CSc1nnc(-c2cccnc2)n1Cc1ccco1)Nc1ccc(F)cc1Cl | x | 12 | x | 6 | x | x
COc1cc(NC(=O)c2ccccc2)c(C)cc1NC(=O)CSc1nnc(-c2cnccn2)n1-c1ccc(C)cc1 | x | -2 | x | 11 | x | x
COc1ccc(S(=O)(=O)NC(=O)C2(C)CCN2C(=O)Cc2ccccc2Cl)cc1 (centres undefined) | 0 | 0 | -1 | 4 | -6 | x
CCOc1ccc(N)c(SSc2cc(OCC)ccc2N)c1 | 1 | 3 | 0 | 12 | 0 | x
CC(=O)Nc1c(-c2ccc(C)cc2)nc2ncccn12 | x | 3 | x | 1 | x | x
SMILES | MsrA inh | HGIII-sPLA2 inh | PG9 binder | rCAG RNA binder | bovine MsrA act | MsrA inh confirm
O=C(O)CNC(=O)CC1S/C(=N/N=C/c2ccccc2O)NC1=O (centres undefined) | 7.5* | 5 | -2 | -1 | -7 | 4
COc1cc(/C=C2/NC(=O)N(c3cccc(Cl)c3)C2=O)ccc1O | 4 | -20 | -7 | 9 | -12 | x
O=C(CSc1nnc(-c2ccccn2)n1-c1ccc(Cl)cc1)Nc1cccc2ccccc12 | x | -11 | x | 3 | x | x
CSc1nc2[nH]c3c(c2c2nnnn12)CCCC3 | 12* | 2 | 0 | 12 | -11 | 10*
COc1ccc(/C=C(/NC(=O)c2ccccc2)C(=O)N/N=C/c2ccc3c(c2)OCO3)cc1OC | 6.4* | 0 | 1 | 9 | -5 | 5.1*
Nc1nc(N)c2c(ccc3c2ccn3Cc2cccc([N+](=O)[O-])c2)n1 | 0 | 1 | -1 | 14 | -1 | x
COCCNC(=O)c1c(N)[nH]c(C(=O)c2ccc(Br)cc2)c1-c1c(OC)ccc2ccccc12 | x | 6 | x | x | x | x
COc1ccc(/C=N/NC(=O)c2cc(-c3ccccc3)nc3ccccc23)c(OC)c1 | 5.4* | -4 | 0 | 17 | -6 | 4
N#Cc1c2ccccc2nc2ccccc12 | 7.0* | 11 | -5 | -2 | -3 | 5.0*
Nc1ccc(C(=O)N/N=C/c2sc(N3CCOCC3)nc2-c2ccccc2)cc1 | 7.4* | 9 | -14 | 0 | -3 | 4
Cc1cc(C(=O)N/N=C/c2sc(N3CCOCC3)nc2-c2ccccc2)c(C)o1 | 17* | -2 | -3 | 9 | -2 | 6.7*
CCC(=O)/C=C1/Sc2ccc(OC)cc2N1CC | 4.7* | 6 | -3 | -2 | -3 | 3
CCOC(=O)C1=C(CC)Nc2ccccc2N=C1NC(=O)c1cc(S(=O)(=O)N(C)C)ccc1Cl | -1 | 0 | 1 | 3 | -7 | x
O=C(Nc1ccccc1Cl)OC1CC2CC1[C@H]1CCCCN1[C@H]2Cc1ccccc1 (some centres undefined) | x | -2 | x | 6 | x | x
Cn1c(NC(=O)/C=C/c2ccccc2)cc(=O)n(C)c1=O | 4 | 4 | 0 | -1 | -8 | x
CCOC(=O)Cn1nc(-c2ccccc2)ccc1=O | 2 | 5 | 3 | 0 | -1 | x
Nc1ccc(-c2nc3ccc(N)cc3o2)cc1 | 4.8* | 7 | -1 | 4 | -2 | 5.4*
Cc1ccc(N=C2NC(=O)/C(=C/c3cccn3C)S2)cc1 | 1 | -9 | -2 | 16 | 0 | x
COc1ccc(S(=O)(=O)Nc2nc3ccccc3s2)cc1 | 1 | -35 | 2 | 21 | 0 | x
CCc1nc(SCC(=O)N2CCCC2)c2c(=O)n(C)c(=O)n(C)c2n1 | 2 | 9 | -1 | -8 | -2 | x
O=C(N/N=C/c1cccnc1)/C(=C\c1cccs1)NC(=O)c1ccccc1 | 7.3* | 8 | -1 | 2 | 3 | 4.7*
Cc1nc2cc(NC(=O)N3CCN(c4ccccn4)CC3)ccc2o1 | -1 | 5 | -1 | -3 | -5 | x
Cc1nnc(SCC(=O)Nc2sc3c(c2C#N)CCCC3)[nH]c1=O | 1 | 3 | 1 | 30 | 0 | x
CCOc1ccc(-n2c(SCC(=O)Nc3ccc(OCc4ccccc4)cc3)nnc2-c2ccc(Cl)cc2)cc1 | x | 4 | x | 7 | x | x
Cn1nnc2sc3c(c2c1=O)CCCC3 | 5.0* | 11 | 2 | -1 | -1 | 5.8*
COC(=O)[C@]12C[C@H](CC(=O)NCc3ccc(C)o3)C(=O)N(Cc3ccco3)C1=C[C@H](C1CCCC1)O[C@@H]2C | x | -7 | x | 4 | x | x
O=[N+]([O-])c1ccc(N2CCCC2)c([N+](=O)[O-])c1 | 9.0* | -3 | -2 | 1 | -5 | 5.5*
